IDE cell inh – cellular human IDE inhibition; P14735; HEK cells, FAbetaB cleavage, fluorescence polarization; inhibition, % at 5.59 µM; actives 0.41% (n = 320,000); AID 434962;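 active = percent inhibition above the average of all tested compounds plus 3 SD, set per screening campaign, cut at about 16% in these data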;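 also: IDE supplied by intact live HEK cells; FP after avidin binding of uncleaved biotin substrate so inhibition keeps polarization high; 0% = DMSO wells and 100% = 60 µM reference IDE inhibitor Ii1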
Target sequence (P14735 whole entry, looked up): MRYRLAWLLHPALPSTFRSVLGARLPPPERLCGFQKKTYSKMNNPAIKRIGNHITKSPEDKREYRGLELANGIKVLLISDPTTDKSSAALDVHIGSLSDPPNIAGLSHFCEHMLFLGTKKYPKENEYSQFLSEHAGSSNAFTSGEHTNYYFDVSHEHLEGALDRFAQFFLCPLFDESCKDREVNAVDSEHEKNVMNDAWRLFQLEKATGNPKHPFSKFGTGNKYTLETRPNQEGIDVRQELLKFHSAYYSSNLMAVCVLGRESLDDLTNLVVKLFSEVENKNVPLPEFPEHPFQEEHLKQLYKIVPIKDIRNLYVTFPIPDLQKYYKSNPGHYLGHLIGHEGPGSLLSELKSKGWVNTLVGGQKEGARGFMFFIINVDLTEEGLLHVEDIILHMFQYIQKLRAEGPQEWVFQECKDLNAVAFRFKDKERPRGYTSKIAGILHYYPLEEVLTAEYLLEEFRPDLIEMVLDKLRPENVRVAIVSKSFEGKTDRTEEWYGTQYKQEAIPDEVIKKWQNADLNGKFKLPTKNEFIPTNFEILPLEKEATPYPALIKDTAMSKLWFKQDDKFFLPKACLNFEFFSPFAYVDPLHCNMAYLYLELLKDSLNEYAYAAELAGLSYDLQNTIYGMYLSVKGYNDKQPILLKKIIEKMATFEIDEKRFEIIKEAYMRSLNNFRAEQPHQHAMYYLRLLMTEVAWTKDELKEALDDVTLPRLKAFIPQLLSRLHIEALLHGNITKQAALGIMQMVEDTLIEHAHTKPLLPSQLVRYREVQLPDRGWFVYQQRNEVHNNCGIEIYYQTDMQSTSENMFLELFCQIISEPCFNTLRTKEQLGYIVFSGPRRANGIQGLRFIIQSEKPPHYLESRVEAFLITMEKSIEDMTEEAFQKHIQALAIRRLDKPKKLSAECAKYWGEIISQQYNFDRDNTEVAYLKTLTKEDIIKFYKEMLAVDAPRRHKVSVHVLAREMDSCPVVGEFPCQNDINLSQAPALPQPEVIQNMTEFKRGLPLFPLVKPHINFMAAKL
ALR H2O2 inh – human ALR oxidase inhibition via reduced H2O2 | P55789 | purified ALR, DTT oxidation, H2O2 HRP-luminol luminescence | inhibition, % (concentration not given with the values) | actives 3.8% (n = 290,000);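 active = mean replicate inhibition above about 79%, with every replicate also reaching it, limit read from the data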
CaV13 ICDI inh – Disruptors of the CACNA1D IQ motif to Ca2+-dependent inactivation inhibitor domain association, primary screening, Förster resonance energy transfer in intact living … | HEK cells, CFP/YFP FRET ICDI-IQ, plate reader, 10 min; percent FRET-ratio fall versus neutral wells | inhibition, % at 12.3 µM | actives 0.098% (n = 340,000) | AID 743397;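 active = mean replicate inhibition of at least 30% and at least 1% of replicates passing that level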;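 also: 0% = median of the neutral control wells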
PolyA inh – yeast polyadenylation inhibition; actives 0.02% (n = 300,000); S. cerevisiae SKY197-pL101 polyadenylation reporter, beta-gal luminescence; efflux-impaired pdr1/pdr3 knockout yeast; score 100 = 6 SD above DMSO; activity score, % at 12 µM; AID 1875;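 active = lowest replicate activity score at least 50, where 100 means six control SD above control mean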;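 also: yeast exposed to compound for 9 h at 30 °C; higher score means more reporter readthrough which indicates perturbed polyadenylation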
IDE act – IDE (human) activation, cell-based | P14735 | HEK cells, FAbeta-B cleavage, fluorescence polarization; 0% vehicle, 100% cell-free pure enzyme wells | activation, % at 5.96 µM | actives 0.073% (n = 340,000) | AID 493087;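 active = activation above the mean of all tested compounds plus 3 SD, set per screening campaign, cut at about 17% in these data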
PfM18AAP inh – PfM18AAP enzyme inhibition. actives 1.2% (n = 290,000). inhibition, % at 7.35 µM. recombinant PfM18AAP, H-Glu-NHMec fluorogenic cleavage;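 active = inhibition above the campaign mean inhibition over all tested compounds plus 3 SD, cut at about 28% in these data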;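 also: 0% = plate median of test compound wells and 100% = 2 mM ZnCl2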
Active calls of the source: *. Sampled rows, rich in hits. Any-hit rate of the full collection: about 4.1%.

What do the screens show for `CCCC(C)NC(=O)c1ccc(OCc2ccc(Cl)cc2)c(OC)c1` (stereo unspecified)?
IDE cell inh: -1.4; ALR H2O2 inh: 0.8; CaV13 ICDI inh: -5.2; PolyA inh: -0.5; IDE act: 5.1; PfM18AAP inh: -14.7

Results for COc1ccc(OC)c(Nc2c3c(nc4ccccc24)CCC3)c1 ?
IDE cell inh: 3.4; ALR H2O2 inh: 98.2*; CaV13 ICDI inh: -4.0; PolyA inh: -1.3; IDE act: 4.2; PfM18AAP inh: -9.2

How did CN(Cc1ccc(Br)cc1)CC(O)COc1cccc(Br)c1 (stereo unspecified) do in these assays?
IDE cell inh: 0.7; ALR H2O2 inh: -2.5; CaV13 ICDI inh: -5.4; PolyA inh: -48.8; IDE act: 4.3; PfM18AAP inh: 5.4

What do the screens show for `O=C(CN1C(=O)NC2(CCCc3ccccc32)C1=O)NCc1ccco1` (stereo unspecified)?
IDE cell inh: 2.6; ALR H2O2 inh: -5.9; CaV13 ICDI inh: -3.0; PolyA inh: 4.4; IDE act: -0.7; PfM18AAP inh: -9.2

What do the screens show for `N#Cc1c(SCC(=O)Nc2ccc(C(F)(F)F)cc2)sc2c(O)cc(=O)[nH]c12`?
IDE cell inh: 4.7; ALR H2O2 inh: 95.1*; CaV13 ICDI inh: -2.5; PolyA inh: 2.3; IDE act: -3.1; PfM18AAP inh: 8.8

Results for CC(C)[C@H](NC(=O)C1CCCC1)C(=O)N1CCC[C@H]1C(=O)NCc1ccccc1 ?
CaV13 ICDI inh: -6.6

Results for O=C(CN1CCC(NC(=O)C2CC2)CC1)Nc1cccc(F)c1 ?
IDE cell inh: -6.3; ALR H2O2 inh: -8.8; CaV13 ICDI inh: -3.4; PolyA inh: -4.0; IDE act: -7.0; PfM18AAP inh: -2.4

How did CN(Cc1ccccc1)C(=S)NC(=O)C1CCCCC1 do in these assays?
IDE cell inh: 0.1; ALR H2O2 inh: -17.8; CaV13 ICDI inh: -4.9; PolyA inh: 1.3; IDE act: -0.3; PfM18AAP inh: 3.0

What do the screens show for `COc1ccc2c3c([nH]c2c1)C(C)N(C(C)=O)CC3` (stereo unspecified)?
IDE cell inh: -1.3; ALR H2O2 inh: 96.8*; CaV13 ICDI inh: -3.3; PolyA inh: 13.9; IDE act: 3.8; PfM18AAP inh: 5.4

What do the screens show for `O=C(NCc1ccc2c(c1)OCO2)c1[nH]c(C(F)(F)F)nc1-c1ccccc1`?
CaV13 ICDI inh: -3.4

How did CCCCOc1cccc(-c2nnc(NC(=O)CSc3ccc(C)cc3)s2)c1 do in these assays?
IDE cell inh: -2.5; CaV13 ICDI inh: -2.8; PolyA inh: 0.6; IDE act: 6.1; PfM18AAP inh: 5.7

How did O=C(Nc1sc2c(c1C(=O)O)CCCCC2)c1ccccc1 do in these assays?
IDE cell inh: 3.0; ALR H2O2 inh: 8.3; CaV13 ICDI inh: 0.9; PolyA inh: -5.7; IDE act: -3.1; PfM18AAP inh: 6.5

Results for CCOC(=O)c1cc(C#N)c(N2CCN(c3ccc(OC)cc3)CC2)[nH]c1=O ?
IDE cell inh: -2.2; ALR H2O2 inh: 92.7*; CaV13 ICDI inh: -4.1; PolyA inh: -0.5; IDE act: 4.2; PfM18AAP inh: 1.0

How did O=C(NC(=S)NNC(=O)c1ccco1)c1ccccc1 do in these assays?
IDE cell inh: -9.7; ALR H2O2 inh: 87.6*; CaV13 ICDI inh: -1.8; PolyA inh: 15.6; IDE act: 1.6; PfM18AAP inh: 9.2

What do the screens show for `COc1cccc(C=O)c1OCCCOc1cccc2cccnc12`?
IDE cell inh: 1.4; ALR H2O2 inh: 97.5*; CaV13 ICDI inh: 11.3; PolyA inh: -15.1; IDE act: -4.5; PfM18AAP inh: -1.7

Results for O=C(NCCN1CCCc2ccccc21)C1CCC(=O)N(CCc2ccccc2)C1 (stereo unspecified) ?
IDE cell inh: -2.6; ALR H2O2 inh: 86.5*; CaV13 ICDI inh: -3.1; PolyA inh: -0.6; IDE act: 1.0; PfM18AAP inh: 14.0

Results for Cc1c(C)c(C)c(C(=O)c2ccc(NC(=O)c3ccccc3C(=O)O)cc2)c(C)c1C ?
IDE cell inh: 1.7; ALR H2O2 inh: 96.4*; CaV13 ICDI inh: -18.0; PolyA inh: 2.9; IDE act: 4.0; PfM18AAP inh: -0.8

How did Cc1cc(C(=O)Nc2ncn[nH]2)ccc1[N+](=O)[O-] do in these assays?
IDE cell inh: -0.7; ALR H2O2 inh: -7.2; CaV13 ICDI inh: -5.1; PolyA inh: 10.0; IDE act: -0.9; PfM18AAP inh: 29.6*

Results for NNC(=O)c1cccc(COc2cccc(Br)c2)c1 ?
IDE cell inh: -2.3; ALR H2O2 inh: -4.8; CaV13 ICDI inh: -4.2; PolyA inh: -1.1; IDE act: 4.9; PfM18AAP inh: -1.2

Results for Cc1ccc(O)c(CNc2cccc3cccnc23)c1 ?
IDE cell inh: 1.0; CaV13 ICDI inh: -6.5; PolyA inh: -30.6; IDE act: -2.3; PfM18AAP inh: 18.0

What do the screens show for `O=C(OCC(=O)N1CCN(C(=O)c2ccco2)CC1)c1cc(-c2cccc(Br)c2)nc2ccccc12`?
IDE cell inh: 3.7; CaV13 ICDI inh: -5.2; PolyA inh: -26.1; IDE act: 1.8; PfM18AAP inh: -2.2

What do the screens show for `Cc1cc(=O)[nH]c(SCC(=O)Nc2nnc(CC(C)C)s2)n1`?
IDE cell inh: 3.3; ALR H2O2 inh: -11.6; CaV13 ICDI inh: -6.0; PolyA inh: 2.4; IDE act: 2.0; PfM18AAP inh: -0.6

What do the screens show for `Fc1ccc(COc2ccccc2CNCc2ccncc2)cc1`?
IDE cell inh: 17.4*; ALR H2O2 inh: -0.6; CaV13 ICDI inh: -4.3; PolyA inh: -88.8; IDE act: -13.7; PfM18AAP inh: -9.9

What do the screens show for `C[C@@H]1CN([C@@H](C)CO)C(=O)CCCn2nncc2CO[C@H]1CN(C)Cc1ccc(O)cc1`?
CaV13 ICDI inh: -10.7

Results for Cn1c(=O)c2c(ncn2CC(=O)N/N=C/c2ccco2)n(C)c1=O ?
IDE cell inh: 1.6; ALR H2O2 inh: -0.2; CaV13 ICDI inh: -4.4; PolyA inh: 17.2; IDE act: 5.8; PfM18AAP inh: 3.5

How did Cc1ccccc1C(=O)NNC(=S)NC(=O)c1ccccc1 do in these assays?
IDE cell inh: -2.6; ALR H2O2 inh: 98.3*; CaV13 ICDI inh: -3.9; PolyA inh: -46.8; IDE act: -5.2; PfM18AAP inh: 21.1

Results for COc1cc([N+](=O)[O-])ccc1NC(=O)NCc1ccccn1 ?
IDE cell inh: 2.1; ALR H2O2 inh: -6.1; PolyA inh: -4.0; IDE act: 0.9; PfM18AAP inh: -0.2

Results for COc1cccc(N2CCN(c3ccc4nnc(CCC(=O)N5CCC(C)CC5)n4n3)CC2)c1 ?
IDE cell inh: 4.3; ALR H2O2 inh: 98.9*; CaV13 ICDI inh: -14.0; PolyA inh: -16.9; IDE act: -4.5; PfM18AAP inh: -2.0

How did O=C(Oc1coc(CSc2nnc(NC(=O)C3CC3)s2)cc1=O)c1c(F)cccc1F do in these assays?
IDE cell inh: -5.1; ALR H2O2 inh: 96.5*; CaV13 ICDI inh: -4.4; PolyA inh: 12.6; IDE act: 8.4; PfM18AAP inh: -8.8
